The text below walks through data of PubChem BioAssay.

Molecules are shown by their SMILES. The source made the active and inactive calls.

In experiment [1] the target is Albumin (Bos taurus) (UniProt P02769). Kind of experiment: bovine serum albumin binders on microarray, profiling panel, artefact control for SMM control protein annotation, biochemical, small-molecule microarray, Alexa647 label, 635/667 nm fluorescence (AID 1118).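 Note: score merges 667 nm emission intensity and signal-to-noise per printed compound spot.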 The note with it: BSA-A647 binding, fluorescence 635 nm, higher = more signal.
Chain of Albumin (Bos taurus) (P02769 whole entry, looked up): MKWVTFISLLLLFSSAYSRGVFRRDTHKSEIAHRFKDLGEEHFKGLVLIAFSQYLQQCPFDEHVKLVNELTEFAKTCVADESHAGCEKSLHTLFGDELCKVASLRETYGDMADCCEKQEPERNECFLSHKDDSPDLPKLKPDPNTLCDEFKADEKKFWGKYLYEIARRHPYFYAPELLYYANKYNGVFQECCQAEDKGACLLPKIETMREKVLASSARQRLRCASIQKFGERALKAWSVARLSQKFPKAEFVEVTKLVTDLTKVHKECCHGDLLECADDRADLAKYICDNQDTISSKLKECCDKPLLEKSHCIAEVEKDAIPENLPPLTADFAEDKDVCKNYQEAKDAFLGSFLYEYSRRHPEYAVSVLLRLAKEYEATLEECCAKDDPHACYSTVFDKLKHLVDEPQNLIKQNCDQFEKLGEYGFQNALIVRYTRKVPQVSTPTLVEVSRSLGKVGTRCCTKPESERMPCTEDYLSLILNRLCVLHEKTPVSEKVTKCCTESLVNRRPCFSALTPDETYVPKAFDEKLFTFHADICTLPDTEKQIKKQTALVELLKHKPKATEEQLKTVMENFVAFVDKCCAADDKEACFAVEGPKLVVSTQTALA
Experiment [2] can be described thus: small-molecule microarray binders of probe aXIP, primary screen, biochemical, NeuroSMM set, 635/667 nm fluorescence (AID 1119).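 Note: probe is the protein aXip251-270 applied at 1 µg/mL to compound-printed slides; binding of probe to printed compounds measured as 667 nm fluorescence plus signal to noise.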 The note with it: higher = more signal, called active from +8 up or from −8 down.
Experiment [3] in a line: small-molecule binders of probe aNOTCH3, primary screen, biochemical, small-molecule microarray, 635/667 nm fluorescence (AID 1120).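 Note: probe is a biotin-tagged antibody raised against NOTCH3 rather than NOTCH3 protein; score merges spot fluorescence near 667 nm with spot signal to noise.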 The note with it: higher = more signal.
Experiment [4] can be described thus: small-molecule binders of probe aNOTCH2, primary screen, biochemical, small-molecule microarray, 635/667 nm fluorescence (AID 1121).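 Note: score merges feature fluorescence read at 667 nm with its signal to noise.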 As to conditions: higher = more signal.
Experiment [5] deals with Carbonic anhydrase 2 (Homo sapiens) (UniProt P00918). Kind of experiment: CAII small-molecule binders, profiling panel, biochemical, small-molecule microarray, Alexa647-labelled CAII (AID 1122). As to conditions: CAII-A647 binding fluorescence, higher = more signal.
Experiment [6] can be described thus: COS7 lysate on small-molecule microarray, probe aHis, 635 nm (AID 1123).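 Note: z-score combines 667nm fluorescence intensity with signal-to-noise per printed compound spot.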 The note with it: COS7 cell lysate, fluorescence, higher = more signal.
The nature of experiment [7]: compound binding in COS7 lysate, probe aLAP1, primary screen, cell lysate, small-molecule microarray (AID 1124).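 Note: lysate comes from COS7 cells expressing LAP1 and is applied at 0.3 µg/mL; score merges spot fluorescence near 667 nm with signal-to-noise over triplicate slides.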 The note with it: probe aLAP1, fluorescence, higher = more signal.
In experiment [8] the test system is Sam68 (KHDRBS1). Nature of the experiment: Sam68 small-molecule binders, primary screen, biochemical, small-molecule microarray, 635 nm fluorescence (AID 1125).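 Note: score merges 667 nm channel intensity with signal to noise over triplicate slides.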 The note with it: small-molecule microarray binding, higher = more signal.
The subject of experiment [9] is Chordin-like protein 2 (CHRDL2). Nature of the experiment: CHRDL2 small-molecule binders, primary screen, biochemical, small-molecule microarray, 635 nm fluorescence (AID 1126).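 Note: printed compound slides probed with Chrdl2 protein at 4 µg/mL for 1 h at 4 C; score merges 667 nm emission intensity with signal to noise over three replicate slides.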 As to conditions: small-molecule microarray binding, fluorescence 635 nm; higher = more signal.
Experiment [10] addresses Concanavalin-A (Canavalia ensiformis) (UniProt P02866). Nature of the experiment: ConA small-molecule binders, primary screen, artefact control for SMM control protein annotation, biochemical, small-molecule microarray, Alexa647 label, 635 nm (AID 1127).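 Note: z combines 667 nm emission intensity with signal-to-noise across three replicate slides.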 The note with it: ConA-A647 binding fluorescence, higher = more signal.
Experiment [11] is described as follows: anti-His antibody binders, primary screen, artefact control for SMM control protein annotation, biochemical, small-molecule microarray, 635 nm fluorescence (AID 1128).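 Note: score merges feature fluorescence with signal-to-noise for each printed compound spot.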 The note with it: anti-His Alexa647 antibody binding, higher = more signal.
Experiment [12] relates to Human papillomavirus type 1a E7 protein (residues 1-88). Kind of experiment: HPV1a E7 small-molecule binders, primary screen, biochemical, small-molecule microarray, residues 1-88, 635 nm (AID 1129). As to conditions: small-molecule microarray binding, fluorescence 635 nm; higher = more signal.
Experiment [13] addresses Focal adhesion kinase 1 (Homo sapiens) (UniProt Q05397). Kind of experiment: small-molecule microarray binders of FAK, primary screen, biochemical, 635/667 nm fluorescence, BSA, DTT (AID 1130).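 Note: composite of spot emission at 667 nm and signal to noise over triplicate slides.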 As to conditions: PTK2 binding, 635 nm fluorescence, higher = more signal.
Experiment [14] deals with Fibrinogen (Alexa647-labelled). Nature of the experiment: fibrinogen binders on compound microarrays, profiling panel, artefact control for SMM control-protein annotation, biochemical, small-molecule microarray, 635/667 nm fluorescence (AID 1131).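 Note: z-score merges 667 nm fluorescence with per-spot signal-to-noise over triplicate slides.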 The note with it: fibrinogen-A647 binding fluorescence, higher = more signal.
Experiment [15] has as its target Follistatin (Homo sapiens) (UniProt P19883). Kind of experiment: follistatin binders on small-molecule microarrays, primary screen, biochemical, small-molecule microarray, 635/667 nm fluorescence (AID 1132). The note with it: FST binding, 635 nm fluorescence, higher = more signal.
In experiment [16] the target is Fibroblast growth factor 2 (Homo sapiens) (UniProt P09038). Nature of the experiment: FGF2 binders on small-molecule microarrays, primary screen, biochemical, small-molecule microarray, 635/667 nm fluorescence (AID 1133). The note with it: small-molecule microarray binding, FGF2, fluorescence 635/667; higher = more signal.
Chain of Fibroblast growth factor 2 (Homo sapiens) (P09038 whole entry, looked up): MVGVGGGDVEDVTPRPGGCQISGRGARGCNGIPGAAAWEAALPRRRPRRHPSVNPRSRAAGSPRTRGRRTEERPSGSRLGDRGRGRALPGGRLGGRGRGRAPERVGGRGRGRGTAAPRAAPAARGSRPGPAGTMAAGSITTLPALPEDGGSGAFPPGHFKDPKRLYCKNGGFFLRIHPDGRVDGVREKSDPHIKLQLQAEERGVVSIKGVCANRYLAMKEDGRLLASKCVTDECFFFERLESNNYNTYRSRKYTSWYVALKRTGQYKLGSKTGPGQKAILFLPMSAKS
Experiment [17] in a line: mitochondrial membrane potential change in A549 cells, profiling panel, cell-based, JC-1 fluorescence, basal, 24 h, 100 nL (AID 1138).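 Note: A549 lung adenocarcinoma cells under basal conditions with no added stimulus; test concentration not given here.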 As to conditions: higher = more signal.
The test system of experiment [18] is Lefty1. Kind of experiment: Lefty1 binders on small-molecule microarrays, primary screen, biochemical, small-molecule microarray, 635/667 nm fluorescence (AID 1139). The note with it: small-molecule microarray binding, fluorescence 635/667; higher = more signal.
Experiment [19] relates to wheat germ agglutinin (Triticum aestivum), Alexa647-labelled. Kind of experiment: wheat germ agglutinin binders on compound microarrays, profiling panel, artefact control for SMM control-protein annotation, biochemical, small-molecule microarray, 635/667 nm fluorescence (AID 1140).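 Note: score merges 667 nm feature emission with signal to noise over triplicate slides.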 As to conditions: WGA-A647 binding, 635 nm fluorescence, higher = more signal.
Experiment [20] concerns the target Luciferin 4-monooxygenase (Photinus pyralis) (UniProt P08659). Nature of the experiment: firefly luciferase enzyme inhibitors, primary screen, biochemical, luminescence, purified enzyme, 2006 set (AID 1141).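 Note: cell-free assay with purified firefly luciferase at 100 ng per well in PBS; test concentration not given here.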 The note with it: SteadyGlo luminescence, 30 min, higher = more signal, called active from +8 up or from −8 down.

Chain of Luciferin 4-monooxygenase (Photinus pyralis) (P08659 whole entry, looked up): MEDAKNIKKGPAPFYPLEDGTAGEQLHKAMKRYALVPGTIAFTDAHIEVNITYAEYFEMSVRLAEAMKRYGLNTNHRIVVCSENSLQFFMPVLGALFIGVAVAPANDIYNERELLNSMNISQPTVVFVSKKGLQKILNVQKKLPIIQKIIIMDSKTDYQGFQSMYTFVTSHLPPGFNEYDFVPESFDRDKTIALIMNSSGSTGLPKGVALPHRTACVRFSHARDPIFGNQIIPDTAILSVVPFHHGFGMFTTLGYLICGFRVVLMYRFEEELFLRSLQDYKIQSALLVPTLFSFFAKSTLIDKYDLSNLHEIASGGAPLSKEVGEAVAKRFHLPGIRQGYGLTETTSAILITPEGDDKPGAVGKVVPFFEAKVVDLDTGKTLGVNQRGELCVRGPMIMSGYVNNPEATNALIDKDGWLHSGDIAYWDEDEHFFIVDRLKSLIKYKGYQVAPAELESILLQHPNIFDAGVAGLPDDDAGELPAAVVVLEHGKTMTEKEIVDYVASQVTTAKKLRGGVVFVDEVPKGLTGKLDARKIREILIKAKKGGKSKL
Chain of Follistatin (Homo sapiens) (P19883 whole entry, looked up): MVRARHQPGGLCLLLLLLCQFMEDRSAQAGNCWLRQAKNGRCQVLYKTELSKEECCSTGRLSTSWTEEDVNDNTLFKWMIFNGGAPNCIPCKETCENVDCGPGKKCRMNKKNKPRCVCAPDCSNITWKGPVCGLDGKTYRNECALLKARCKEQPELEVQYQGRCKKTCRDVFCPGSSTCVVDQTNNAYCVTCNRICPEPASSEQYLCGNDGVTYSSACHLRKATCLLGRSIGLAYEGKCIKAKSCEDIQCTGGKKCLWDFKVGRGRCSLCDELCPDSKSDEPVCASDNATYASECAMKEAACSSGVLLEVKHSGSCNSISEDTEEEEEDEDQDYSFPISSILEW
Chain of Focal adhesion kinase 1 (Homo sapiens) (Q05397 whole entry, looked up): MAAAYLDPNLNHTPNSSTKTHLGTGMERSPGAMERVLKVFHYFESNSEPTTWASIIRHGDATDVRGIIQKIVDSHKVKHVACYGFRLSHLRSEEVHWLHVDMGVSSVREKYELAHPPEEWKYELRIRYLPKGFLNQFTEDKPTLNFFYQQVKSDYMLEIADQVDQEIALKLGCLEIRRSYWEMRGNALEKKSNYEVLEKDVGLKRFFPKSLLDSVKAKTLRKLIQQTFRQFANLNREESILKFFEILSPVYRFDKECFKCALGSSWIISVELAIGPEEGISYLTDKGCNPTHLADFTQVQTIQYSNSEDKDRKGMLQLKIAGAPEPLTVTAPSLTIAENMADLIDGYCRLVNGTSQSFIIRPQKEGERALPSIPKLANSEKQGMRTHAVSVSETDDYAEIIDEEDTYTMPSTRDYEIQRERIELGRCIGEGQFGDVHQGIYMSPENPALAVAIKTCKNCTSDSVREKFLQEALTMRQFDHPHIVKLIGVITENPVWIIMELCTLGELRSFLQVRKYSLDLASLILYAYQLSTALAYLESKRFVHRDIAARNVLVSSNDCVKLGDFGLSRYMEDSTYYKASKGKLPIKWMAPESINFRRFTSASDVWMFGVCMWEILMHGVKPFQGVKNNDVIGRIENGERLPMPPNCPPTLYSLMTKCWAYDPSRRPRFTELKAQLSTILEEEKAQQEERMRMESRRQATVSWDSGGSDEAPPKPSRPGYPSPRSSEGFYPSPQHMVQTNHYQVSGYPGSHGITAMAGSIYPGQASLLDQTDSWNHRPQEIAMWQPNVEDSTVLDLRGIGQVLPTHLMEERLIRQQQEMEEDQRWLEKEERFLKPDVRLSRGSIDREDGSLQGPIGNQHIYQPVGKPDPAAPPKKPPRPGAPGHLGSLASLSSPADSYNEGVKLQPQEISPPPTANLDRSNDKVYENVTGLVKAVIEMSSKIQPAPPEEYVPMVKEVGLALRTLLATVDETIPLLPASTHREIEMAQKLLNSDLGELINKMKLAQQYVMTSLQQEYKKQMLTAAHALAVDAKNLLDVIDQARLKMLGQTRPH
Chain of Concanavalin-A (Canavalia ensiformis) (P02866 whole entry, looked up): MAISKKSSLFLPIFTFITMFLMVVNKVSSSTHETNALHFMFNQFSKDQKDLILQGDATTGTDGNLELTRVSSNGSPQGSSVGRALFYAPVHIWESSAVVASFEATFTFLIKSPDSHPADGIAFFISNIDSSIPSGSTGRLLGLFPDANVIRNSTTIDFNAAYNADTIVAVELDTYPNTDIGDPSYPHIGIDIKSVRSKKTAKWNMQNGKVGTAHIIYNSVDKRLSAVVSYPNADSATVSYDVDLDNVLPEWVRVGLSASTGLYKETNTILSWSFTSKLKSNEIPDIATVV

With `O=C1O[C@@H](c2ccccc2)[C@@H](c2ccccc2)N2[C@@H](c3ccc(O)cc3)[C@]3(C(=O)Nc4ccc(C#CC5(O)CCCCCC5)cc43)[C@@H](C(=O)NC[C@H](O)c3ccccc3)[C@H]12`, the composite z-score in experiment [1] was 0.0697; in experiment [3] it was -0.262; in experiment [4] it was -0.0984; in [5] it was 0.547; in experiment [6], 1.05; in [7], 0.632. Further, the composite z-score in [8] is 0.686; in [9], -0.703; in experiment [10] it was 0.221; in experiment [11], 0.326; in experiment [12], 0.899; in [13] it was 0.551. Besides, the composite z-score in [14] is 0.151; in experiment [15] it was -0.538; in [16] it was -0.322; in experiment [18], -0.218; in experiment [19], 0.297. In addition, the composite Z-score in experiment [2] was 0.2 (inactive). Besides, the results for the z-score in [17] and in experiment [20] were -1.31 and 0.27 (inactive), respectively.

As to `CC[C@H]1C2=C3C(CC[C@H]4C(OCc5ccc(F)cc5C(F)(F)F)OC[C@](C)([C@@H]34)N(C(=O)OC(C)(C)C)C2)C(COC)C1COC` (stereo not given in full), the composite z-score in experiment [1] was 0.515; in [3] it was 0.0851; in experiment [4], -0.0372; in [5], 0.687; in [6], 1.1; in experiment [7], -0.115. The composite z-score is 0.0783 in [8]; -0.882 in experiment [9]; 0.401 in experiment [10]; -0.0372 in experiment [11]; 0.0144 in [12]; -0.093 in [13]. For the same molecule, the composite z-score was -0.0416 in experiment [14]; -0.0566 in [15]; -0.758 in experiment [16]; -0.477 in experiment [18]; 0.225 in experiment [19]. Also, the composite Z-score in [2] is 0.0377 (inactive). Besides, the figures for the z-score in experiment [17] and in experiment [20] were 0.767 and 0.303 (inactive), respectively.

`COCCCNC(=O)[C@@]1(Cc2ccccc2N=[N+]=[N-])COC(c2ccc(OCCCO)cc2)=N1`: the composite z-score in experiment [1] was 0.538; in experiment [3] it was 0.125; in [4] it was -0.0928; in [5], 0.31; in experiment [6], 2.27; in experiment [7] it was 0.398. Moreover, the composite z-score was 1.05 in experiment [8]; -0.938 in [9]; 1.1 in experiment [10]; 1.47 in experiment [11]; 1.22 in experiment [12]; 0.614 in [13]. Besides, the composite z-score in experiment [14] is 0.967; in [15] it was 0.773; in experiment [16] it was -0.186; in [18] it was -0.351; in [19], 0.976. In addition, in experiment [2], the composite Z-score was 0.889 (inactive). Besides, the z-score in [17] is 0.961; in experiment [20] it was -2.1 (inactive).

Consider `COc1ccc([Si](C)(C)[C@H]2[C@H](CCO)O[C@@]3(C(=O)N(Cc4cccc(N5C(=O)COc6ccccc65)c4)c4ccccc43)[C@@H]2C)cc1`, for which the composite z-score in experiment [1] is 0.336; in [3], -0.0343; in [4], 0.0425; in experiment [5] it was 0.338; in experiment [6], 0.317; in experiment [7], 0.232. Also, the composite z-score was 0.297 in experiment [8]; 0.0083 in [9]; 0.567 in experiment [10]; 0.354 in experiment [11]; -0.0131 in experiment [12]; -0.0804 in experiment [13]. In addition, the composite z-score is 0.0563 in [14]; 0.196 in experiment [15]; -0.032 in experiment [16]; -0.236 in [18]; 0.715 in experiment [19]. For the same molecule, the composite Z-score in [2] was 0.0953 (inactive). The z-score in experiment [17] is 1.17; in experiment [20] it was -1.17 (inactive).
